Reference: PubChem BioAssay (NCI)
Compounds without any hit were thinned out: in the full panel of roughly 83,000, 20% have a hit.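 Compound tested at a single concentration for 48 hours in 96-well plates; a percent growth value below 10 was scored as active.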 Active and inactive are the calls of the source.

tested on: OVCAR-5 ovarian; assay: NCI-60 one-dose screen, 48 h (100 = growth as untreated, 0 = no growth, -100 = all killed); details: 10 µM unless noted
Description: Growth inhibition of the OVCAR-5 human tumor cell line is measured as a screen for anti-cancer activity. Cells are grown in 96 well plates and exposed to the test compound for 48 hours. Compounds are tested at a single concentration, which is 10^-5 M for most compounds. The reported endpoint is percent growth (GI% or GIPRCNT), where numbers from 0 - 100% represent growth inhibition, and numbers from -100% - 0 represent cell death. For example, a value of 40 represents 60% growth inhibition. A value of 0 means no net growth occurred over the course of the experiment. A value of -40 indicates 40% of cells at the beginning of the experiment died by the end of the experiment. A value of -100 means all cells are dead at the end of the experiment.
NCI-60 Human Tumor Cell Lines Screen was performed using the standard one-dose NCI protocol, which is described in more detail at https://dtp.cancer.gov/discovery_development/nci-60/default.htm.
Compounds with GIPRCNT values below 10 were considered active. Activity score was based on GIPRCNT using the following formula: […]
Score is 0 for GIPRCNT values of 100 or above, 50 for GIPRCNT values of 0, and 100 for GIPRCNT values of -100.

SMILES	growth
CCN(CC)CCCNc1cccc2c(SCc3ccccc3)ccnc12	107% (inactive)
CCCCCCCCCCCCNC(=O)[C@H]1CSC(c2ccc(OC)c(F)c2)N1 (stereo not given in full)	-98.6% (active)
Cc1cc2cc3cc(C)c(N(C)C)cc3nc2cc1N(C)C	53.9% (inactive)
c1ccc(CSc2ncnc3nc[nH]c23)nc1	96.6% (inactive)
COc1ccc(-c2csc(NC(=O)CN3CCN(c4cc5c(cc4F)c(=O)c(C(=O)O)cn5C4CC4)CC3)n2)cc1	37.4% (inactive)
Nc1c(C(=O)Nc2ccccc2)sc2nc3c(cc12)CN(CCc1ccccc1)CC3	99% (inactive)
CN(C)c1ccc(C2Nc3ccccc3-n3cccc32)cc1 (stereo not given)	72% (inactive)
COc1ccc(CCN2CCCn3c2nc2ccccc2c3=O)cc1	41.6% (inactive)
COc1nc2c(cc1S(=O)(=O)c1ccccc1)CCc1c-2cnn1Cc1ccccc1	93.6% (inactive)
COc1cc(-c2cc(-c3nc4ccc(Cl)cc4[nH]3)[nH]n2)cc(OC)c1OC	97.3% (inactive)
COc1ccc(-c2c(C)noc2-c2ccc(O)cc2O)cc1	112% (inactive)
COc1ccc(-c2nn(-c3ccccc3)cc2/C=C/C(=O)OCc2cn(-c3ccc(F)c(Cl)c3)nn2)cc1	106% (inactive)
O=C(CO[N+](=O)[O-])Nc1ccc(C(=O)/C=C/c2ccc(Cl)cc2)cc1	66.9% (inactive)
O=C(Cn1cc(CN2C(=O)c3ccccc3S2(=O)=O)nn1)Nc1ccc([N+](=O)[O-])cc1Cl	113% (inactive)
OC(c1cccc(C(F)(F)F)c1)c1cnccc1NC1CCCCCC1 (stereo not given)	79.8% (inactive)
CCN(CC)CCC(=O)Nc1ccc(Cn2nnc3c2C(=O)c2nnn(Cc4ccc(NC(=O)CCN(CC)CC)cc4)c2C3=O)cc1	-19.1% (active)
CSc1nc(NCCO)c(C#N)c(-c2cccc(N)c2)n1	96.2% (inactive)
CC(C)[C@H]1COC(=O)N1[C@@H]1C(=O)N([C@@H](CCC(=O)N2CCN(C3CCCC3)CC2)C(=O)N[C@@H]2CCCc3ccccc32)[C@@H]1/C=C/c1cccc(Br)c1	88.2% (inactive)
Oc1cc(O)c2c(=S)cc(-c3ccc(Cl)cc3)oc2c1	60.3% (inactive)
CCC(c1ccc(O)cc1)C(CC)c1ccc(O)c(F)c1 (stereo not given)	93.5% (inactive)

SMILES	growth
COc1ccc(C2Nc3ccccc3-n3cccc32)cc1 (stereo not given)	84.9% (inactive)
Cc1sc2nc3[nH]/c(=C\c4ccc(Cl)cc4)c(=O)n3c(=O)c2c1C	81.7% (inactive)
O=C(/C=C/c1cccc(Br)c1)c1ccccc1	83.2% (inactive)
COc1ccccc1N1CCN(CCn2c(=O)c3c(c4ccccc4n3C)n(C)c2=O)CC1	111% (inactive)
COc1cc(/C=N/N(C)C)ccc1O	106% (inactive)
Fc1ccc(Cc2ccc(F)cc2)cc1	102% (inactive)
CC[C@H](CO)Nc1nc(NCc2ccccc2)n2ncc(C(C)C)c2n1	22.4% (inactive)
CC/C(=C(\c1ccccc1)c1ccc(OCCNC)cc1)c1ccccc1	-85.2% (active)
COc1ccc(-c2nn(-c3ccccc3)cc2/C=C2\SC(=O)NC2=O)cc1	99.4% (inactive)
CCOC(=O)C12CCCC1=CC(=O)CC2 (stereo not given)	96.3% (inactive)
CC/C=C\C[C@H](O)C/C=C1/C(=O)C=C[C@@H]1C/C=C\CCCC(=O)NC	20.2% (inactive)
CCCCCCCCCc1cc(CN2CCCCC2)c(O)c(CN2CCCCC2)c1	59.8% (inactive)
O=c1c2cccc3c(Nc4c(F)cccc4F)ccc(c32)c2nc3ccccc3n12	99.5% (inactive)
CCC(=O)OCc1cccc(OC)c1	118% (inactive)
O=C1C=CC(Nc2ccccc2[N+](=O)[O-])C1Nc1ccccc1[N+](=O)[O-] (stereo not given)	12.3% (inactive)
CC(C)Oc1nc2c(c(=O)n(C)c(=O)n2C)n1C	106% (inactive)
ClC1=C2NC=NC2n2c(nnc2-c2ccc(Cl)cc2)N1 (stereo not given)	110% (inactive)
CN[C@@]12CC3(C=CC(=O)C=C3)O[C@]1(Cc1ccc(OC)cc1)N(C)C(=O)N2	33.1% (inactive)
O=c1ccc2cc3ccccc3cc2[nH]1	82% (inactive)
Clc1ccc(-c2nnc(COc3ccccc3Cl)o2)cc1	83.1% (inactive)
